Screens (PubChem BioAssay)
CHX counter: affects cycloheximide protein synthesis inhibition readout, counter-screen; cell reporter, cycloheximide protein synthesis inhibition counterscreen; max response, %; hit rate 12% among 300,000; in the data active means max response mostly above about 13%, no sharp cut-off; inactive means mostly below about 14%; further: read at 38.3 µM for the half of the compounds with a filed dose; 0% is about no effect
Shiga toxin inh: blocks Shiga toxin action in Vero cells. Vero cells, Shiga toxin protein synthesis inhibition reporter. inhibition, % at 38.7 µM. hit rate 9.2% among 290,000. AID 2315; in the data active means inhibition mostly above about 28%, no sharp cut-off; inactive means mostly below about 43%; further: 0% is about no effect
FMDV inh: blocks foot and mouth disease virus | Potency, µM (doses to about 57.9 µM), for the others: top-dose activity change, negative = inhibition, most hits filed as inhibitors | AID 1159524 | FMDV antiviral cell-based qHTS | hit rate 1.2% among 410,000; calls by dose curve; tested in HEK293T cells; further: read-out not given here; potency means the concentration at half of the fitted maximal effect; on the % scale 0 is the no-effect control and ±100 the full control effect; nearly all actives have a fitted effect of over 45% in size
Sm TGR block: inhibitors of Schistosoma mansoni thioredoxin glutathione reductase. hit rate 3% among 360,000. Q962Y6. purified TGR, DTNB reduction, TNB absorbance 405 nm. Potency, µM (highest dose often 114 µM), inactives show at the highest dose activity change, negative = inhibition, usual class: inhibitors; active means well fitted inhibition curve with a large enough effect; inconclusive means small, poorly fitted or top-dose-only effect; inactive means no such curve, though single readings can be large or run the other way; further: potency means the concentration at half of the fitted maximal effect; on the % scale 0 is the no-effect control and ±100 the full control effect; nearly all actives have a fitted effect of over 60% in size
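Kinetic colorimetric format: TGR-catalysed, NADPH-driven DTNB reduction monitored via TNB absorbance. Enzyme dispensed at 20 nM; compound exposure 15 min at room temperature before reaction start.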
An asterisk follows results filed as active; ? = inconclusive; nt = no result given; ! = a repeat was not active. An excerpt weighted towards active compounds, which were near 12% of everything screened.

SMILES | CHX counter | Shiga toxin inh | FMDV inh | Sm TGR block
O=C(Nc1ccccc1)c1ccc(CSc2ccccn2)cc1 | 36* | 63* | -21% | 10%
O=C(NCc1ccc(Cl)cc1)C(=O)NCC(c1ccco1)S(=O)(=O)c1cccs1 (stereo not given) | nt | nt | -9% | 40µM*
COc1ccc(-c2cc3c(=O)n(CC(=O)NCc4ccc(F)cc4)ncn3n2)cc1 | 11* | 16* | 0% | 36%
O=C(Nc1ccccc1C(=O)OCc1cc(=O)n2nc(C3CC3)sc2n1)c1cccc(Cl)c1 | nt | nt | -9% | 7%
O=C(Nc1ccccc1)NC1CCCCC1 | 51* | 49* | 75% | -14%
COc1cccc(NC(=O)CCc2c(C)nn(-c3ccc(N4CCOCC4)nn3)c2C)c1 | 11 | 23 | 5% | 5%
O=C(Nc1nccs1)c1ccc(COc2c(F)c(F)cc(F)c2F)o1 | nt | nt | 30% | -22%
COc1ccc(/C=N/n2c(N)nc3ccccc32)cc1OC | 29* | 51 | -4% | 2%
O=C(NC1CCSc2ccccc21)c1ccccc1Br (stereo not given) | 24* | 23* | -8% | 0%
O=S(=O)(NCC(c1ccco1)S(=O)(=O)c1ccccc1)c1cc(F)ccc1F (stereo not given) | nt | nt | 59% | 7.1µM*
COc1ccc(C(=O)N(Cc2ccco2)Cc2cccs2)c(O)c1 | 3 | -20 | 84% | -1%
CC(=O)Nc1ccc2c(c1)OCO2 | 9 | 17 | -2% | -3%
Cc1ccc(-c2nc3ccccc3c(=O)o2)cc1 | 23* | nt | 66% | 1%
N#CCn1nnc(-c2ccc3c(c2)OCO3)n1 | 34* | 40 | 3% | -18%
COc1cccc(-c2nnc(NC(=O)c3ccco3)s2)c1 | 32* | 96* | 63% | -4%
O=[N+]([O-])c1c(NCCCO)cc(N2CCN(Cc3ccc4c(c3)OCO4)CC2)c2nonc12 | -2 | -8 | 18µM* | -7%
COc1ccccc1/C=C1\C(=O)NC(=S)N(c2ccccc2)C1=O | 3 | 9 | -1% | 8.9µM*
CCN(CC(=O)Nc1ccc2c(c1)OCCO2)C(=O)/C=C/c1ccc(OC)cc1OC | 28* | 60* | 11% | -1%
CC(=O)N1CCN(c2ccc(NC(=O)c3ccc(Cl)cc3)cc2)CC1 | -4 | -12 | 2% | -1%
CCOc1cccc2cc(-c3csc(NC(=O)CCC(=O)NCCN4CCCCC4C)n3)c(=O)oc12 (stereo not given) | 40* | 76 | 81% | 2%
COc1ccc(/C=C/C(=O)NC(=S)N2CCN(c3ccccn3)CC2)cc1OC | -2 | 4 | -20% | -5%
N#CC(C#N)=C1C=CC=CN1/C(=C\c1ccccc1)C(=O)c1cccs1 | 24* | 57 | ? | 0.28µM*
N#C/C(=C\c1ccc(N2CCOCC2)cc1)c1ccccc1 | 51* | 19* | 32% | -6%
Cc1ccc(S(=O)(=O)Nc2cccc3ccc(C)nc23)cc1 | 6 | -7 | nt | nt
O=C(NCc1cccnc1)c1cnn(-c2ncc3c(n2)-c2ccccc2CCC3)c1C1CC1 | nt | nt | -14% | nt
SMILES | CHX counter | Shiga toxin inh | FMDV inh | Sm TGR block
CCCCc1nc2cc(C(=O)N3CCCCC3C(=O)OC)ccc2o1 (stereo not given) | 39* | 57* | 14% | -19%
COc1ccc(C2C(C#N)=C(C)NC3=C2C(=O)c2ccccc23)cc1 (stereo not given) | 1 | -18 | -20% | -21%
O=C(Nc1cccc(O)c1)c1ccc2c(c1)C(=O)N(Cc1ccco1)C2=O | -1 | -5 | -2% | -27%
COc1ccc(C=Nc2cccc3c(=O)[nH][nH]c(=O)c23)c2ccccc12 | 14 | 15 | 46% | 4%
Cc1ccc(S(=O)(=O)N2CCC(C(=O)Nc3nnc(-c4ccco4)s3)CC2)cc1 | -1 | -18 | 2% | ?
Cc1cc(NC(=O)NC(=O)c2ccccc2F)no1 | 32* | 77* | 3% | 5%
COc1cccc(C(=O)Nc2cccc(-c3cn4c(C)csc4n3)c2)c1OC | nt | nt | 1% | -7%
c1ccc(CN2CCN(c3ncnc4c3cnn4-c3ccccc3)CC2)cc1 | nt | nt | ? | 7%
CCCCC(=O)Nc1ccc2c(c1)nc1n2CCN(CCOC)C1 | 0 | -5 | -6% | -11%
COC(=O)C1=C(C)NC(=O)NC1c1ccc(-c2ccccc2Cl)o1 (stereo not given) | 5 | -21 | ? | 25µM*
Cc1ccc(C(=O)N2CCOCC2)cc1Cl | -3 | 16 | 13% | 2%
O=c1c2cn[nH]c2nc(SCc2ccc3c(c2)OCCO3)n1-c1ccccc1 | 2 | -13 | 25µM* | 0%
O=C(NNC(=O)c1cc2ccccc2o1)c1ccc(F)cc1 | nt | nt | 65% | 2%
O=C(c1ccc([N+](=O)[O-])o1)N1CCc2ccccc2C1 | -3 | -7 | 3% | 0%
CC(=O)N1CCc2c(sc(NC(=O)c3ccc4c(c3)OCCO4)c2C#N)C1 | 13* | 13 | 21% | -2%
COc1ccc(-n2c(-c3ccco3)nc3c(cnn3-c3ccc(C)cc3)c2=O)cc1 | 1 | -8 | 40µM*! | -13%
COc1ccc(C(CC(=O)NCc2ccccc2)N2Cc3ccccc3C2=O)cc1 (stereo not given) | nt | nt | 20% | 5%
CC(=O)Nc1cccc(C(=O)/C=C/c2ccc(C)cc2)c1 | 17* | 12 | ? | -5%
CC(C)[C@H](NC(=O)c1ccccc1F)C(=O)Nc1nc2c(s1)CCCC2 | 42* | 18 | 33% | 0%
Cc1cc2c(cc1S(=O)(=O)Nc1ccc(C(C)C)cc1)OCCN2C | nt | nt | 31% | 5%
Clc1ccccc1OCCn1cnc2ccccc21 | 31* | 72* | 39% | 0%
Cc1cccc(OCCn2c(=O)oc3ccc(C)cc32)c1 | 42* | 79* | 30% | 11%
COc1ccc(C2CC(=O)N(CC(=O)Nc3cccc(C)c3C)c3ccccc3S2)cc1OC (stereo not given) | nt | nt | ? | -6%
COc1ccc(NC(=O)O/N=C/c2ccccc2)cc1 | 40* | 79* | 69% | -21%
CC(C)CN1CCC(=O)N([C@H](CSc2ccc(Br)cc2)c2ccccc2)CC1 | -2 | 27 | 10% | 2.8µM*
SMILES | CHX counter | Shiga toxin inh | FMDV inh | Sm TGR block
COc1ccc(-c2cc(C(=O)Nc3ccc(C(N)=O)cc3)c3ccccc3n2)cc1 | 16* | 65* | -9% | 0%
CCCCC(=O)Nc1ccc(NC(=O)CCCC)nc1 | 13* | 63 | 4% | 7%
Cc1ccc(/C=C/C(=O)NCc2cccs2)o1 | 18* | 91* | 55% | 2.8µM*
Cc1ccccc1-c1nc2c(c(SCc3cccc(Cl)c3)n1)Cc1c(CO)cnc(C)c1O2 | nt | nt | 4% | -3%
Cc1ccc(F)cc1NC(=O)Cn1c(=O)nc(-c2ccccc2F)c2cc(Cl)ccc21 | nt | nt | 16% | 7%
CC(C)NC(=O)C1CCC(Cn2c(=O)c3sccc3n(CC(=O)NCc3ccccc3)c2=O)CC1 (stereo not given) | nt | nt | -3% | 0%
O=C(NCC1OCCc2ccccc21)c1ccc(NC(=O)c2ccccc2Cl)cc1 (stereo not given) | 10 | 1 | 14µM* | -3%
Cc1nc(N2CCN(Cc3ccccc3)CC2)nc2c1C(=O)CCC2 | 1 | 9 | 25µM* | ?
CN1CCc2c(sc(NC(=O)Cc3ccccc3)c2C(N)=O)C1 | -1 | 11 | -24% | 11%
CCc1ccccc1NC(=O)CSc1ncc(S(=O)(=O)c2ccccc2)c(N)n1 | nt | nt | -26% | 8%
O=c1c(Cl)c(N2CCCCC2)cnn1-c1nc2ccccc2[nH]1 | 20* | 17 | ? | 0%
C=CCSc1n[nH]c(-c2ccc(OC)cc2)n1 | 61* | 116* | 47% | 4%
CC(C)N(c1ccccc1)c1ccc(NC(=O)CCl)cc1 | 0 | -7 | 40µM* | 14µM*
O=C(/C=C/c1cccnc1)c1ccc(F)c(F)c1 | -3 | 16 | 0% | 28µM*
c1ccc(-c2ccc(OCCOCCn3cncn3)cc2)cc1 | 35* | 57* | 22% | -3%
CC1CCCC(C)N1C(=O)c1ccc(S(=O)(=O)NCc2ccco2)cc1 (stereo not given) | 27* | 46* | -12% | -33%
